The source of these data is PubChem BioAssay (NCI).

This is part of a sample that, as a whole, favours compounds with a hit. Of some 83,000 tested, about 20% had one in any assay.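 Testing used 96-well plates and a 48-hour single-concentration exposure. Example: -40 means 40% of the starting cells died.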 Unmarked numbers belong to inactive results. Active and inactive are the calls of the source. The calls were made as follows: active = growth percent below 10; inactive = the rest.

Holding throughout (experiment): NCI-60 one-dose screen, 48 h (100 = growth as untreated, 0 = no growth, -100 = all killed)
Details in all cases: 10 µM unless noted

Assay [1] has as its system RPMI-8226 leukemia.
Assay [2] concerns OVCAR-8 ovarian.
Assay [3] deals with OVCAR-5 ovarian.
Assay [4] relates to OVCAR-4 ovarian.
The test system of assay [5] is SK-OV-3 ovarian.
Assay [6] relates to IGROV1 ovarian.
Assay [7] relates to OVCAR-3 ovarian.
Assay [8] relates to HS 578T breast.
Assay [9] concerns NCI/ADR-RES ovarian.
The subject of assay [10] is T-47D breast.
Assay [11] relates to MDA-MB-435 melanoma.
For assay [12], the system named is SW-620 colon.
Assay [13] has as its system MCF7 breast.
For assay [14], the system named is HCT-116 colon.
The subject of assay [15] is HCC-2998 colon.
The test system of assay [16] is KM12 colon.
In assay [17] the test system is BT-549 breast.

As for `CC(C)(C)c1ccc(S(=O)(=O)O)s1`, the growth was 95.9% in assay [1]; 108% in assay [2]; 96.3% in [3]; 96.6% in assay [4]; 101% in assay [5]; -12.6% (active) in assay [6]. Moreover, the growth in assay [7] was 115%; in assay [8], 88.8%; in [9] it was 106%; in [10] it was 97.9%; in [11] it was 102%; in assay [12], 108%. In addition, the growth in assay [13] is 98%; in [14] it was 107%; in [15], 112%; in assay [16], 112%.

On to `NC(N)=NN=c1c(=O)c2ccccc2c1=O`, for which the growth in assay [1] was 60.1%; in [2], 81.5%; in assay [3] it was 98.9%; in assay [4], 103%; in assay [5], 98.1%; in assay [6], 102%. Besides, the growth was 80.6% in assay [7]; 109% in assay [8]; 91.7% in [9]; 116% in [10]; 92.3% in [17]; 12.7% in assay [11]. Further, the growth in [12] is -67% (active); in assay [14], -37.8% (active); in assay [15] it was 112%; in assay [16], 73.8%.

Take `C=CCOc1ccc2c(c1)CC[C@@H]1[C@@H]2CC[C@@]2(C)[C@H]1CC[C@]2(C)O`: the growth in assay [1] is 51.8%; in [2], 66.4%; in [3], 75.3%; in [4], 89.4%; in assay [5], 93.9%; in [6], 104%. For the same compound, the growth is 111% in [7]; 93% in [8]; 90.5% in assay [9]; 79.9% in [10]; 86.9% in assay [11]; 64.3% in assay [12]. Besides, the growth was 117% in assay [13], 94.4% in assay [14], 94.8% in assay [15] and 58.2% in [16].

As to `CN(CCOc1ccc(CC2SC(=O)NC2=O)cc1)c1ccccn1` (stereo not drawn), the growth is 104% in assay [1]; 91.9% in assay [2]; 95.2% in assay [3]; 110% in assay [4]; 106% in assay [5]; 97.9% in assay [6]. Also, the growth in assay [7] was 110%; in assay [8] it was 100%; in [9], 101%; in assay [10], 102%; in assay [17] it was 104%; in [11] it was 98.3%. The growth in [12] is 102%; in assay [14] it was 103%; in assay [16] it was 96.3%.

Turning to `Cc1c(C(N)=O)sc2ncn(CC(=O)Nc3ccc(Cl)cc3)c(=O)c12`, the growth in [1] is 101%; in assay [2], 105%; in assay [3], 85.5%; in assay [4], 110%; in assay [5] it was 106%; in assay [6], 533%. Moreover, the growth is 122% in [7]; 139% in [8]; 102% in [9]; 102% in assay [10]; 106% in [11]; 106% in assay [12]. Also, the growth is 108% in assay [13], 105% in assay [14], 118% in assay [15] and 117% in assay [16].

In the case of `CC[C@@H]1OC(=O)[C@H](C)[C@@H](O[C@H]2C[C@@](C)(OC)[C@@H](O)[C@H](C)O2)[C@H](C)[C@@H](O[C@@H]2O[C@H](C)C[C@H](N(C)C)[C@H]2O)[C@](C)(O)C[C@@H](C)[C@@H]2N[C@@H](COCCOC)O[C@H]([C@H]2C)[C@]1(C)O`, the growth is 88.8% in assay [1]; 102% in assay [2]; 105% in assay [3]; 106% in [4]; 109% in assay [5]; 108% in [6]. The growth in [7] was 124%; in assay [8], 115%; in assay [9], 101%; in [10] it was 105%; in assay [17], 92.2%; in assay [11], 106%. Also, the growth is 111% in assay [12], 85.6% in assay [14], 98.9% in assay [15] and 126% in assay [16].

As to `COc1ccc(-c2csc(NC(=O)c3cc(O)c(O)c(O)c3)n2)cc1`, the growth in assay [1] is 41.1%; in [2], 57.6%; in assay [3], 86.1%; in [4], 58.6%; in assay [5], 77.5%; in assay [6], 46.4%. Also, the growth in assay [7] is 72.6%; in assay [8] it was 101%; in assay [9], 62.2%; in assay [10], 44.7%; in assay [17], 66.9%; in assay [11], 64.4%. For the same compound, the growth is 56.8% in assay [12], 49.5% in assay [14] and 84.8% in [16].

Consider `COc1ccc2[nH]c(-c3ccccc3)cc2c1`, for which the growth in [1] is 48.5%; in assay [2] it was 103%; in assay [3] it was 109%; in assay [4] it was 81.3%; in [5], 110%; in assay [6], 100%. The growth in assay [7] was 101%; in [8], 105%; in [9], 113%; in [10], 72%; in assay [11] it was 100%; in assay [12], 102%. The growth was 95% in assay [13], 100% in assay [14], 118% in assay [15] and 99.3% in assay [16].

With `COc1ccc(-c2nn(-c3ccccc3)cc2/C=C2\SC(=S)N(CCc3ccc(O)cc3)C2=O)cc1`, the growth in [1] is 70.2%; in [2], 86.5%; in assay [3], 99.7%; in assay [4] it was 78.7%; in [5], 98.8%; in assay [6], 78.6%. In addition, the growth in [7] was 94%; in assay [8] it was 79.1%; in [9] it was 90.3%; in assay [10], 56.3%; in [17] it was 103%; in assay [11], 84.4%. Also, the growth in assay [12] was 87.6%; in assay [14] it was 90.2%; in [15], 107%; in assay [16], 81.5%.

With `CCN(CC)CCCCNc1c2ccccc2[n+](C)c2c1[nH]c1ccccc12`, the growth in [1] is -42.6% (active); in assay [2], -11.9% (active); in [3], -5.18% (active); in [4], -2.34% (active); in assay [5], -11.5% (active); in assay [6], -34.2% (active). Further, the growth was -13.6% (active) in assay [7]; -48.1% (active) in [8]; 86.5% in assay [9]; -11.7% (active) in assay [10]; -77.1% (active) in assay [11]; -7.04% (active) in [12]. The growth in assay [13] was -7.18% (active); in [14], 0.472% (active); in [15] it was -56.4% (active); in assay [16], -12.9% (active).
